Measured values: PubChem BioAssay (NCI)
This is part of a sample that, as a whole, favours compounds with a hit. Of some 83,000 tested, about 20% had one in any assay.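 Values shown are percent growth following 48 h exposure of cells in 96-well plates to a single concentration of compound; below 10 was considered active.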 The source made the active and inactive calls.

Legend:
Experiment in all cases: NCI-60 one-dose screen, 48 h (100 = growth as untreated, 0 = no growth, -100 = all killed)
Conditions in all cases: 10 µM unless noted
DU-145 prostate = tested on: DU-145 prostate
K-562 leukemia = tested on: K-562 leukemia
MALME-3M melanoma = tested on: MALME-3M melanoma
MDA-MB-231 breast = tested on: MDA-MB-231 breast
RXF 393 renal = tested on: RXF 393 renal
SF-268 CNS = tested on: SF-268 CNS
SF-295 CNS = tested on: SF-295 CNS
SF-539 CNS = tested on: SF-539 CNS
UACC-257 melanoma = tested on: UACC-257 melanoma
M14 melanoma = tested on: M14 melanoma
HCT-15 colon = tested on: HCT-15 colon
HT29 colon = tested on: HT29 colon
SNB-75 CNS = tested on: SNB-75 CNS
SNB-19 CNS = tested on: SNB-19 CNS
U251 CNS = tested on: U251 CNS
PC-3 prostate = tested on: PC-3 prostate
SK-MEL-5 melanoma = tested on: SK-MEL-5 melanoma
UACC-62 melanoma = tested on: UACC-62 melanoma
LOX IMVI melanoma = tested on: LOX IMVI melanoma
SK-MEL-28 melanoma = tested on: SK-MEL-28 melanoma

Measured: growth

C[C@H](C(=O)N(CCc1ccc(Cl)c(Cl)c1)Cc1cncs1)[C@@H]1CC[C@H](C[C@H](C)n2cc(CN3CCC(c4ccc(Cl)cc4)CC3)nn2)O1
active: K-562 leukemia -75.9%
inactive: DU-145 prostate 112% | MALME-3M melanoma 101% | MDA-MB-231 breast 93.5% | RXF 393 renal 103% | SF-268 CNS 102% | SF-295 CNS 99.2% | SF-539 CNS 101% | UACC-257 melanoma 102% | M14 melanoma 99.1% | HCT-15 colon 99.6% | HT29 colon 102% | SNB-75 CNS 97.6% | SNB-19 CNS 94.5% | U251 CNS 100% | PC-3 prostate 86.5% | SK-MEL-5 melanoma 101% | UACC-62 melanoma 90.3% | LOX IMVI melanoma 98.3% | SK-MEL-28 melanoma 102%

Cc1ccc(-c2csc(N(C(=O)N3CCN(c4cc5c(cc4F)c(=O)c(C(=O)O)cn5C4CC4)CC3)c3ccccc3)n2)cc1
inactive: DU-145 prostate 21.4% | K-562 leukemia 13.5% | MDA-MB-231 breast 24.2% | SF-268 CNS 20.4% | M14 melanoma 21.1% | SNB-75 CNS 18.6% | SNB-19 CNS 15.7% | U251 CNS 12.6% | SK-MEL-28 melanoma 32.3%
active: MALME-3M melanoma 3.95% | RXF 393 renal 4.05% | SF-295 CNS 2.22% | SF-539 CNS -0.211% | UACC-257 melanoma 9.78% | HCT-15 colon 7.57% | HT29 colon 3.8% | SK-MEL-5 melanoma -57.2% | UACC-62 melanoma 1.23% | LOX IMVI melanoma 7.08%

COc1ccc(/C=C/C(c2cc(OC)c(OC)c(OC)c2)n2ccnc2)cc1O (stereo unspecified)
inactive: DU-145 prostate 37.8% | K-562 leukemia 13.6% | MALME-3M melanoma 57.7% | MDA-MB-231 breast 53% | RXF 393 renal 33.1% | SF-268 CNS 56.1% | SF-295 CNS 16.6% | SF-539 CNS 23.1% | UACC-257 melanoma 34.2% | M14 melanoma 18.6% | HCT-15 colon 24.9% | HT29 colon 71% | SNB-75 CNS 20% | SNB-19 CNS 47.3% | U251 CNS 27.1% | SK-MEL-5 melanoma 17% | UACC-62 melanoma 36.4% | LOX IMVI melanoma 46.1% | SK-MEL-28 melanoma 58.9%

COC(=O)c1c2c(c(C)[n+]([O-])c1C)C(=O)C(NCc1cccc(Cl)c1)=CC2=O
inactive: DU-145 prostate 38.3% | RXF 393 renal 34.3% | SF-268 CNS 16.2% | SF-295 CNS 42.5% | SNB-75 CNS 127% | LOX IMVI melanoma 11.7% | SK-MEL-28 melanoma 63%
active: K-562 leukemia 6.86% | MALME-3M melanoma -96.2% | MDA-MB-231 breast 3.99% | SF-539 CNS 4.07% | UACC-257 melanoma -37.5% | M14 melanoma 1.44% | HCT-15 colon 7.55% | HT29 colon 5.87% | SNB-19 CNS 9.37% | U251 CNS -6% | PC-3 prostate 4.17% | SK-MEL-5 melanoma -77.7% | UACC-62 melanoma -42.6%

CC1=CC(c2ccco2)=C2C(N)=NNC2N1 (stereo unspecified)
inactive: DU-145 prostate 110% | K-562 leukemia 99.6% | MALME-3M melanoma 92.5% | MDA-MB-231 breast 92.1% | RXF 393 renal 119% | SF-268 CNS 98.7% | SF-295 CNS 98.2% | SF-539 CNS 81.1% | UACC-257 melanoma 102% | M14 melanoma 104% | HCT-15 colon 99.7% | HT29 colon 104% | SNB-75 CNS 64% | SNB-19 CNS 92.9% | U251 CNS 96.8% | PC-3 prostate 101% | SK-MEL-5 melanoma 101% | UACC-62 melanoma 89.3% | LOX IMVI melanoma 98.3% | SK-MEL-28 melanoma 96.5%

CN1CCN(c2ccc3nc4c(nc3c2C(F)(F)F)C(=O)c2ncccc2C4=O)CC1
active: DU-145 prostate -85.7% | K-562 leukemia -6.72% | MALME-3M melanoma -99.2% | MDA-MB-231 breast -5.99% | SF-268 CNS 1.96% | SF-295 CNS -61.6% | SF-539 CNS -52.4% | UACC-257 melanoma -82.3% | M14 melanoma -89.6% | HCT-15 colon -47.5% | HT29 colon -55.5% | SNB-75 CNS 5.3% | U251 CNS 0.911% | SK-MEL-5 melanoma -99.7% | UACC-62 melanoma -82.5% | LOX IMVI melanoma -50.1% | SK-MEL-28 melanoma 5.49%
inactive: RXF 393 renal 38.4% | SNB-19 CNS 17.9%

Nc1nc(N)c2c(n1)NC(c1ccc(Cl)cc1)C1CCc3ccccc3C1=N2 (stereo unspecified)
active: SK-MEL-5 melanoma 7.87%
inactive: DU-145 prostate 64.1% | K-562 leukemia 31% | MALME-3M melanoma 19.6% | MDA-MB-231 breast 76.8% | RXF 393 renal 83.3% | SF-268 CNS 72.3% | SF-295 CNS 20.7% | SF-539 CNS 54.3% | UACC-257 melanoma 58.2% | M14 melanoma 70.4% | HCT-15 colon 45.9% | HT29 colon 41.9% | SNB-75 CNS 62.1% | SNB-19 CNS 76.1% | U251 CNS 51.1% | UACC-62 melanoma 55.2% | LOX IMVI melanoma 56.8% | SK-MEL-28 melanoma 91.3%

O=C(CCCCCCN1CC(=O)N2[C@H](c3ccc(Br)cc3)c3[nH]c4ccccc4c3C[C@@H]2C1=O)NO
inactive: DU-145 prostate 57.5% | K-562 leukemia 14.7% | MALME-3M melanoma 20.4% | MDA-MB-231 breast 43.7% | RXF 393 renal 42.4% | SF-268 CNS 71.4% | SF-295 CNS 67.2% | SF-539 CNS 43.7% | UACC-257 melanoma 34.9% | M14 melanoma 46.6% | HCT-15 colon 103% | HT29 colon 53% | SNB-75 CNS 31.9% | SNB-19 CNS 57.1% | U251 CNS 42.6% | PC-3 prostate 39.1% | SK-MEL-5 melanoma 26% | UACC-62 melanoma 13.8% | LOX IMVI melanoma 12.3% | SK-MEL-28 melanoma 33.9%
